# Source: PubChem
# Cycloheximide cs – counter-screen hit for Shiga toxin inhibitors, cycloheximide. cell reporter, cycloheximide protein synthesis inhibition counterscreen. AID 2314. max response, %. hit rate 12% among 300,000; in the data active means max response mostly above about 13%, no sharp cut-off; inactive means mostly below about 14%; further: read at 38.3 µM for the half of the compounds with a filed dose; 0% is about no effect
# Pf growth 96h – P. falciparum growth inhibition at 96 hours. P. falciparum luciferase reporter growth, 96 h. Potency, µM (top dose mostly 28.7 µM), for inactives: at the top dose activity change, negative = inhibition, actives largely listed as inhibitors. hit rate 6.9% among 320,000. AID 504834; further: potency means the concentration at half of the fitted maximal effect; on the % scale 0 is the no-effect control and ±100 the full control effect
#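 Luminescence readout: decreased luciferase signal marks inhibited growth of reporter-expressing P. falciparum in infected red cells (2% hematocrit, 0.05% parasitemia final), exposed to compound two generations (96 h, 37 C, 5% CO2).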
# Shiga inhibitor – blocks Shiga toxin action in Vero cells. hit rate 9.2% among 290,000. Vero cells, Shiga toxin protein synthesis inhibition reporter. inhibition, % at 38.7 µM; in the data active means inhibition mostly above about 28%, no sharp cut-off; inactive means mostly below about 43%; further: 0% is about no effect
# SARS PLpro yeast – inhibitors of SARS-CoV papain-like protease in yeast; S. cerevisiae expressing SARS-CoV PLpro, growth rescue; Potency, µM (top dose mostly 32.9 µM), for the others: at the highest dose activity, positive = growth rescue, most hits filed as activators; hit rate 0.19% among 330,000; AID 485353; calls by dose curve; further: potency means the concentration at half of the fitted maximal effect; 0% is about no effect; nearly all actives have a fitted effect of over 55% in size
# Pf growth 48h – inhibits P. falciparum growth in the first generation, 48 h; P. falciparum luciferase growth in erythrocytes, 48 h; Potency, µM (series often up to 28.7 µM), for inactives: at the top dose activity change, negative = inhibition, hits mostly inhibitors; hit rate 5.9% among 310,000; AID 504832; further: potency means the concentration at half of the fitted maximal effect; on the % scale 0 is the no-effect control and ±100 the full control effect
#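 Compounds are pin-transferred into medium, infected erythrocytes (2% hematocrit, 0.1% parasitemia final) are added, and plates sit one parasite generation at 37 C in 5% CO2. Detection reagent is then added and luminescence measured.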
# NS1 inh – inhibitors of influenza NS1 protein function; Potency, µM (titrated, usually from 46.1 µM), for inactives: at the highest dose activity, positive = more growth; hit rate 0.4% among 270,000; calls by dose curve; further: potency means the concentration at half of the fitted maximal effect; actives are rising curves; nearly all actives have a fitted effect of over 50% in size
#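 Recovery from NS1-induced slow growth read by OD600 in budding yeast switched to galactose assay medium (pH 6.0, -URA) at 1:100 dilution. Compound 23 nl per well; the matching strain lacking NS1 serves as control.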
# Starred values were filed as active, the others as inactive; i = inactive; u = inconclusive; x = not tested or not shown; [ ] = another dose, or the depositor's remark. An excerpt weighted towards active compounds, which were near 21% of everything screened. Unless noted, the call rests on the fitted dose curve; in most records, active means well fitted inhibition curve with a large enough effect; inconclusive means small, poorly fitted or top-dose-only effect, or another doubt; inactive means no such curve, though single readings can be large or run the other way.
SMILES,Cycloheximide cs,Pf growth 96h,Shiga inhibitor,SARS PLpro yeast,Pf growth 48h,NS1 inh
Cc1ccsc1C(=O)OCC(=O)N1CCN(C(=O)c2ccco2)CC1,33,8%,26*,0%,18%,x
Cc1oc(-c2ccccc2Cl)nc1CN1CCCC1c1ccc(F)cc1 (stereo not drawn),5,6.6µM*,-15,0%,u,-2%
COC(=O)c1ccc(NC(=O)CSc2nnc(CNc3ccc(F)cc3)n2C)cc1,10,25%,39,3%,u,-3%
COc1cc([C@@H]2c3cc4c(cc3[C@@H](O)[C@H]3COC(=O)[C@H]23)OCO4)cc(OC)c1O[Si](C)(C)C(C)(C)C,-5,8.3µM*,-2,-2%,7.4µM*,3%
O=C(CCc1nnc(CCCCc2ccccc2)o1)NC1CCCC1,-4,14%,25,-1%,-16%,-2%
O=C(/C=C/c1ccccc1)NC(=S)Nc1ccccc1,25*,3%,x,8%,18%,-13%
CCCSc1ccc(-c2nn(-c3ccccc3)cc2/C=C(/C#N)C(=O)NCCCOC)cc1,-2,3.7µM*,-5,0%,1%,8%
CCCCCCCCCCCCCCCC[N+](C)(C)C,x,2.9µM*,x,x,4.1µM*,x
Cc1ccc(C(=O)NCCc2ccncc2)cc1,27*,132%,42*,-2%,125%,-9%
CCN(CC)CCn1c2c(c(SCC(=O)Nc3ccc4c(c3)OCCO4)nc1=O)CCC2,x,2.1µM*,x,0%,u,x
ClCC1CO1 (stereo not drawn),x,3%,x,x,12%,x
O=C(CCC(=O)OCc1ccc([N+](=O)[O-])cc1)Nc1ccccc1Cl,7,27%[5.75 µM],28,0%,38%,2%
O=c1n(CC2CO2)c(=O)n(CC2CO2)c(=O)n1CC1CO1 (stereo not drawn),x,6µM*,x,x,9.5µM*,x
CC(C)NC(=O)Nc1cccc2c1O[C@H](CN(C)C(=O)Nc1ccccc1)[C@@H](C)CN([C@H](C)CO)C2=O,x,x,x,-12%,x,x
CCCC(C)NC(=O)Cc1ccccc1 (stereo not drawn),-1,u,10,0%,u,8%
COc1ccc(Cn2nnnc2C(CC(C)C)N2CCN(c3ccccc3)CC2)cc1 (stereo not drawn),-1,12%,25,-21%,7.4µM*,-104%
N#Cc1cc(C(=O)c2cc(F)ccc2O)cn(Cc2ccccc2)c1=O,-6,u,-20,-1%,u,x
CC(=O)Nc1ccc(C(=O)Cn2c3[n+](c4c(F)c(F)ccc42)CCCCC3)cc1,-2,u,-2,-2%,u,x
CCCc1ccc(C(=O)NNC(=O)c2ccc(Br)cc2)cc1,7,-8%,-4,2%,-2%,13%
CCC(C)NC(=O)c1cccc(C)c1 (stereo not drawn),-4,17%,2,1%,5%,2%
Cc1ccc(S(=O)(=O)N2CCOCC2)cc1C(=O)OCC(=O)c1ccc[nH]1,x,u,x,4%,u,x
CCN(CC)CCn1c2c(c(SCC(=O)Nc3ccc(C)c(F)c3)nc1=O)CCCC2,x,u,x,1%,7.4µM*,x
C=CCOC(=O)C(=O)/C=C/c1csc2ccccc12,11,40%,-8,-7%,-17%,-51%
CC(C)COC(=O)N1CC(O)CC1C(=O)O (stereo not drawn),0,u,-24,6%,-2%,-1%
O=C(CSc1ncnc2nc[nH]c12)c1ccccc1,35*,82%,100*,-1%,95%,1%
SMILES,Cycloheximide cs,Pf growth 96h,Shiga inhibitor,SARS PLpro yeast,Pf growth 48h,NS1 inh
Cc1ccc(NCCc2ccc(C)nc2)cc1,12,149%,-11,-2%,x,-1%
[N-]=[N+]=NCC/C=C\C1NS(=O)(=O)OCC1O (stereo not drawn),-1,-13%,2,11%,9%,13%
CC1C(=O)N2CCCc3cc(S(=O)(=O)N(C)CCC#N)cc1c32 (stereo not drawn),-4,34%,-2,20%,-8%,1%
COc1ccc(S(=O)(=O)N2CCCCCC2)cc1C(=O)N(C)Cc1ccc(C(C)(C)C)cc1,0,13µM*,-13,0%,u,17%
O=C(Nc1cc(S(=O)(=O)N2CCCCC2)ccc1N1CCCCC1)c1ccncc1,-2,8.3µM*,-12,1%,9.3µM*,-8%
Cc1ccc(CCSc2ccc(C(C)C)cc2)cn1,9.2*,12µM*,30*,30%,11%,-16%
CCCCCCCCCCCCCC[N+](C)(C)C,x,0.95µM*,x,x,0.95µM*,x
COC(=O)c1sccc1NS(=O)(=O)c1ccccc1,-2,u,-7,11%,3%,9%
CCOc1ncccc1C(=O)OCC(=O)NCCc1ccc(S(N)(=O)=O)cc1,x,21%,x,10%,-4%,x
CC(NC(=O)CCc1nnc(CCCc2ccccc2)o1)c1ccccc1 (stereo not drawn),29*,-12%,94*,1%,-1%,-8%
Cc1ccc(CCNC(=O)NC(C)(C)C)cc1,30*,x,69*,3%,67%,-3%
Cn1cccc1C(=O)C(=O)Nc1cc(Cl)cc(Cl)c1,8,u,23,-5%,103%,-22%
O=C(CSc1nnc(-c2ccccc2O)o1)Oc1ccc(OCc2ccccc2)cc1,31*,u,101*,1%,-14%,4%
O=C(CSc1ncnc2nc[nH]c12)c1ccc(Cl)cc1,11*,36%,25*,5%,3%,13%
Cc1cc(NCCCN)nc(-c2ccccc2O)n1,25*,x,43,0%,-8%,-6%
CCCC(c1nnnn1Cc1ccc(OC)cc1)N1CCN(C(=O)c2ccco2)CC1 (stereo not drawn),0,-5%,-6,1%,0%,5%
CCCC(C)NC(=O)c1ccc(F)cc1 (stereo not drawn),27*,58%,50*,2%,36%,-5%
c1ccc(CCSc2ncnc3nc[nH]c23)cc1,29*,43%,39*,-3%,75%,-10%
Cc1ccc(C2/C(=C(/O)c3ccc4c(c3)CC(C)O4)C(=O)C(=O)N2CCCn2ccnc2)cc1 (stereo not drawn),5,u,-7,8%,12%,-1%
COc1ccc(-c2cn(Cc3ccc(C(=O)c4ccccc4)cc3)nn2)cc1,43*,85%,62*,4%,86%,38%
COc1ccc(OC)c(NC(=O)CCNS(=O)(=O)c2ccc3c(c2)c(=O)n(C)c(=O)n3C)c1,-5,30%,20,0%,24%,x
